# Experimental data: the supplement of paper PMC6555819
# System: VDR:RXRa (NR concentration 270 nM, RXRa partner concentration 90 nM)
# Experiment: PBM binding z-score (relative to random genomic background probes); higher = stronger binding; sequences stand for … in GC…GCGATTGACAGCGTAGAATGAAGG
# Method: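 Protein-binding microarray (Agilent 4x180K custom design, double-stranded 60-nt probes: 5' GC cap, 34-nt variable region, 24-nt constant primer region; full probe sequence given). Purified or IVT nuclear receptor:RXRα heterodimers (3:1 NR:RXRα, mostly 270:90 nM) or homodimers were incubated for 1 h in PBS with 2% milk and no ligand, then detected with Alexa488 antibodies. Fluorescence from o1-orientation probes (~5 replicates averaged) was converted to z-scores against 500 random hg19 background probes. Variable regions are seed direct-repeat (DR0–DR5) sites, all their single-nucleotide variants and half-site ablations.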
row,Sequence,PBM binding z-score
1,CCTTACGGGTCACTGACAGGTTACAGCATTTGGA,3.76
2,GCTTGTAGATCAAGGTTAAGAACGACTAAGCTAA,0.288
3,GCTCGAAGGACAAGGTCAGAGCTTTGTCCGTAGA,1.31
4,GGAACGAGTGCAAAGTTGATAGCATCTGTCGACG,1.49
5,ATAAGTAGGTTAGCTGGGGTCATTCAGACTAGGC,5.98
6,CGAACTAGGTCAAGAGGTCAAAGTCCGCTTCCCG,6.13
7,TCTCGCAGGACACGAAAGGTCAGAGCTCGACATC,2.89
8,TCATATAGATAAAGGTGAAAGTCGAACGATATGA,0.945
9,ATCGAAAGGTCGAGGTGAGTATCGAGAAAGGGAA,2.57
10,TCTGCTAGGTCAACGATGGTCAGCTCATCTGCTA,1.65
11,ATGTGTAGGTTAAGGGTCATTCAGGTTGGTTCGC,5.79
12,GTACCAAGGTGAATAGGTCGTTCATGAGTAGGCG,1.06
13,GCTAGTTGGGCAGTAAAAGGTCACACACCGGTCG,3.62
14,ATCTCTAGGTAAAGCTCAGTGAAAGATCGATAGA,-0.295
15,CCAGACAGGTGAGAAGGTAACTCATCCTCGATTA,0.198
16,GCGCCTGGGGCAAAGCAGGTTACCATAAGGTTGG,-0.092
17,ATCTCTAGGTAAGACTCAGTTCAGTGATGAACGC,0.927
18,CGAACTAGTTCATTGACAGGACAGTGAATAGTAA,1.26
19,GCTATTAGTTGAAAGGGCGACCGAATGATTCTCG,-0.17
20,CCTAGCAGGCCAATCTGGGTCACTCCAGGCTTGA,0.284

row,Sequence,PBM binding z-score
1,GCATATAGGTAATCCAAGGTGAAAGTCCGATTGT,0.373
2,CGAACTAGGTCATTGACCGGACAGTGAATAGTAA,1.96
3,TCGAGTAGGTTAGGGGCAATCAGAATGGCGTCGA,0.363
4,CAAACTATGTCACGAAAGGTCAAAGTCGAATGAC,5.07
5,TAGCCTAGGTCATTGGGCCAGTTTAGTACGCATC,2.37
6,TCTATTAGTTGATTAGGGCAATCGAAACAGCGGA,0.607
7,GCTATTAGTTGAAAGGTCAACCGAATGATTCTCG,4.71
8,CAAACTAGGTCACAGAGGTAAAAGTCCGTGCGTA,4.96
9,CCTAGCAGGCCAGGGCCACTCAAGCATTTCGCTT,-1.03
10,TAGCCTAGGTCATGCCGGCCAGTATAGTGTCGGC,1.95
11,CAAACTATGTCACCGGAAGGTCAAAGTCCGCATG,3.84
12,CCAGACAGGTGAGAAGGAAACTCAGCCTCGATTA,-0.211
13,GCTTGCGGGTCAAAGGTTATAGCATGAATAGAAT,5.03
14,AATCCAGGGTCACTAGGCCAGAGTAGGTACGAAT,4.31
15,CCTATTCGTTGACCATAAGGGCAACCGAAGCTCG,0.983
16,CATCCAGGGTCAGCTAGGCCAGAGTAGGGACGGC,3.97
17,CCTTACGGGTCACTGAAAGGTTATAGCATTTGGA,4.52
18,AACGAAAGGTCGTGAGGTGAGTATACAGAAAGGC,3.68
19,TCATATAGGTAAAAGGTAAAAGTCGGTGTGGTAA,1.33
20,ACTTGTTGGTCAGCTGAGGTCACACACAATTCGG,4.61
